PubChem BioAssay AID624255 (Broad Institute, 2012)
Among all 77,000 compounds or so, about 4,600 (6%) were called active. Inconclusive results (about 1%) are left out.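 The calls were made as follows: active = mean inhibition above about 93%, with at least 55% of replicates each passing it (limit read from the data, passing the limit was not always enough); inconclusive = only one of those two conditions holds; inactive = neither condition holds.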 Only a selection was taken, and actives are over-represented in it overall.

Experiment: growth inhibition of T. cruzi in host fibroblasts – cell-based, beta-gal Tulahuen parasites, NIH3T3 host, luminescence, primary screen (AID 624255)
Details: T. cruzi beta-gal in NIH3T3, GalScreen luminescence, 90 h; at 8.34 µM; active compounds read high

With CN1C(=O)c2cc(NC(=O)c3ccno3)ccc2OC[C@H]2O[C@@H](CC(=O)NCC(F)(F)F)CC[C@@H]21 as the compound, how does the inhibition read?
The inhibition was -16.1% (inactive).

Which inhibition does the source give for Cc1ccc(S(=O)(=O)Nc2ccc3c(c2)C(=O)N([C@H](C)CO)C[C@@H](C)[C@@H](CN(C)S(C)(=O)=O)OCCCC[C@@H](C)O3)cc1 here?
Its inhibition is 29.2% (inactive).

With C[C@H](CO)N1C[C@H](C)[C@H](CN(C)Cc2ccncc2)Oc2cc(-c3cncnc3)ccc2S1(=O)=O as the compound, how does the inhibition read?
Its inhibition is 16.7% (inactive).

For C[C@@H]1CN([C@@H](C)CO)S(=O)(=O)c2ccc(-c3ccc(F)cc3)cc2O[C@H]1CN(C)C(=O)c1ccccc1F, which inhibition is on record?
The inhibition was 84.8% (inactive).

With C[C@@H]1CN([C@@H](C)CO)C(=O)c2cc(NC(=O)Nc3ccc4c(c3)OCO4)ccc2O[C@@H](C)CCCCO[C@@H]1CN(C)C(=O)Nc1ccc2c(c1)OCO2 as the compound, how does the inhibition read?
Its inhibition is -7.76% (inactive).

For C[C@@H]1CN([C@@H](C)CO)C(=O)c2cc(NC(=O)C3CCCCC3)ccc2O[C@@H](C)CCCCO[C@@H]1CN(C)Cc1ccc(C(=O)O)cc1, which inhibition is on record?
The inhibition was 15.2% (inactive).

For C[C@@H]1CN([C@H](C)CO)C(=O)c2cc(NC(=O)Nc3ccc(C(F)(F)F)cc3)ccc2O[C@@H](C)CCCCO[C@@H]1CN(C)Cc1ccc(C(F)(F)F)cc1, which inhibition is on record?
The inhibition was 86.3% (inactive).

With O=C(CN1CCOCC1)N1CCCCN2[C@H](C1)[C@H](c1ccc(-c3ccccc3F)cc1)[C@@H]2CO as the compound, how does the inhibition read?
The inhibition was 26.1% (inactive).

Which inhibition does the source give for C/C=C/c1ccc([C@H]2[C@@H](C#N)N(C(=O)CN3CCOCC3)[C@@H]2CO)cc1 here?
The inhibition was 80.8% (inactive).

Which inhibition does the source give for C/C=C/c1ccc([C@H]2[C@@H](CNC(C)C)N(c3nc(CC)cs3)[C@H]2CO)cc1 here?
The inhibition was 100% (active).

With C[C@@H]1CN([C@@H](C)CO)C(=O)c2cc(NS(=O)(=O)c3cn(C)cn3)ccc2O[C@@H](C)CCCCO[C@@H]1CN(C)Cc1ccncc1 as the compound, how does the inhibition read?
The inhibition was -84.1% (inactive).

Which inhibition does the source give for C[C@@H]1CN([C@H](C)CO)S(=O)(=O)c2ccc(C3=CCCC3)cc2O[C@@H]1CN(C)C(=O)C1CCC1 here?
Its inhibition is 52.9% (inactive).

Which inhibition does the source give for CC(C)C#Cc1ccc2c(c1)O[C@H](CN(C)CC1CCOCC1)[C@@H](C)CN([C@H](C)CO)S2(=O)=O here?
The inhibition was 93.8% (inactive).

With COc1ccc(C#Cc2ccc([C@@H]3[C@@H](CO)N4CCCCN(C(=O)c5ccncc5)C[C@@H]34)cc2)cc1 as the compound, how does the inhibition read?
The inhibition was 98.5% (active).

With COCC#Cc1ccc2c(c1)O[C@@H](CN(C)Cc1cccnc1)[C@@H](C)CN([C@H](C)CO)S2(=O)=O as the compound, how does the inhibition read?
The inhibition was 70% (inactive).

For C[C@@H]1CCCCO[C@H](CN(C)S(=O)(=O)c2cn(C)cn2)[C@H](C)CN([C@@H](C)CO)C(=O)c2cc(NC(=O)Nc3ccc(C(F)(F)F)cc3)ccc2O1, which inhibition is on record?
Its inhibition is 29.7% (inactive).

Which inhibition does the source give for O=C(Nc1cccc(F)c1)N1CCCCN2[C@H](CO)[C@H](c3ccc(C#CC4CC4)cc3)[C@@H]2C1 here?
The inhibition was 122% (active).

With CO[C@H]1CN(C)C(=O)c2cc(NC(=O)Nc3c(C)noc3C)ccc2OC[C@@H](C)N(CCC(F)(F)F)C[C@H]1C as the compound, how does the inhibition read?
The inhibition was 6.32% (inactive).

For COC(=O)[C@@H]1[C@@H](CO)[C@@H]2Cn3c(ccc(-c4ccccc4)c3=O)[C@@H]2N1C(=O)C1CC1, which inhibition is on record?
Its inhibition is 59.9% (inactive).

Which inhibition does the source give for CO[C@@H]1CN(C)C(=O)c2ccc(NC(=O)Nc3cc(Cl)cc(Cl)c3)cc2OC[C@H](C)NC[C@H]1C here?
The inhibition was -5.93% (inactive).

Which inhibition does the source give for CN(C)CC(=O)Nc1ccc2c(c1)[C@@H]1C[C@H](CC(=O)NCC3CC3)O[C@@H](CO)[C@@H]1O2 here?
The inhibition was -19.8% (inactive).

Which inhibition does the source give for O=C(NC1CCCCC1)[C@@H]1[C@@H](CO)[C@@H]2Cn3c(cccc3=O)[C@@H]2N1C(=O)CC1CC1 here?
The inhibition was -9.4% (inactive).

Which inhibition does the source give for C[C@@H]1CN([C@H](C)CO)C(=O)c2cc(NC(=O)Nc3ccc4c(c3)OCO4)ccc2O[C@@H](C)CCCCO[C@@H]1CN(C)Cc1ccc2c(c1)OCO2 here?
Its inhibition is 81.6% (inactive).

With CCC(=O)N(C)C[C@H]1Oc2ncc(-c3ccc(C#N)cc3)cc2C(=O)N([C@@H](C)CO)C[C@H]1C as the compound, how does the inhibition read?
The inhibition was 51.9% (inactive).

With COc1ccccc1C#Cc1ccc([C@@H]2[C@@H](CO)N(C(=O)C3CC3)[C@H]2C#N)cc1 as the compound, how does the inhibition read?
The inhibition was 88.6% (inactive).

For O=C([C@H]1[C@H](CO)[C@H]2Cn3c(ccc(-c4ccccc4)c3=O)[C@@H]1N2Cc1cccnc1)N1CCOCC1, which inhibition is on record?
The inhibition was 28.9% (inactive).

Which inhibition does the source give for C[C@H](CO)N1C[C@H](C)[C@H](CN(C)C(=O)Nc2ccc(F)cc2)Oc2ncc(-c3cc4ccccc4o3)cc2C1=O here?
Its inhibition is 119% (active).

With CNC(=O)C[C@@H]1CC[C@H]2[C@@H](COc3ccc(NC(=O)NCc4ccccc4)cc3C(=O)N2C)O1 as the compound, how does the inhibition read?
The inhibition was -25% (inactive).

Which inhibition does the source give for C[C@H](CO)N1C[C@H](C)[C@@H](CN(C)C(=O)C2CC2)Oc2ncc(-c3cccc(C#N)c3)cc2C1=O here?
Its inhibition is 68.3% (inactive).

Which inhibition does the source give for C[C@@H]1CN([C@H](C)CO)C(=O)c2cc(NC(=O)Nc3ccccc3)ccc2O[C@@H]1CN(C)Cc1ccc(Cl)c(Cl)c1 here?
Its inhibition is -114% (inactive).

For C[C@@H](NC(=O)C[C@@H]1CC[C@@H](NC(=O)C2CCOCC2)[C@@H](CO)O1)c1ccccc1, which inhibition is on record?
The inhibition was 9.21% (inactive).

Which inhibition does the source give for C[C@@H]1CN([C@H](C)CO)C(=O)c2cc(NC(=O)Cc3ccccc3)ccc2O[C@@H](C)CCCCO[C@H]1CN(C)C(=O)Cc1ccccc1 here?
The inhibition was -33.3% (inactive).

With COc1ccc(NC(=O)Nc2ccc3c(c2)C(=O)N([C@H](C)CO)C[C@H](C)[C@H](CN(C)S(=O)(=O)c2ccc(Cl)cc2)OCCCC[C@H](C)O3)cc1 as the compound, how does the inhibition read?
Its inhibition is 115% (active).

With C[C@@H](NC(=O)C[C@@H]1C[C@H]2c3cc(NC(=O)C4CCC4)ccc3O[C@H]2[C@@H](CO)O1)c1ccccc1 as the compound, how does the inhibition read?
The inhibition was -32.2% (inactive).

Which inhibition does the source give for Cc1cccc(-c2ccc([C@@H]3[C@H](CO)N4CCCCN(C(=O)c5ccc6c(c5)OCO6)C[C@@H]34)cc2)c1 here?
The inhibition was 98.3% (active).

Which inhibition does the source give for C[C@@H]1CN([C@H](C)CO)C(=O)CCCn2nncc2CO[C@@H]1CN(C)Cc1ccc(C(=O)Nc2ccccc2N)cc1 here?
The inhibition was 103% (active).

With Cc1ccc(S(=O)(=O)Nc2ccc3c(c2)C(=O)N([C@@H](C)CO)C[C@H](C)[C@@H](CN(C)C(=O)Nc2ccc(F)cc2)OCCCC[C@H](C)O3)cc1 as the compound, how does the inhibition read?
The inhibition was 92.5% (inactive).

With Cc1ccccc1S(=O)(=O)N[C@@H]1CC[C@@H](CCNS(=O)(=O)c2cccc(F)c2)O[C@H]1CO as the compound, how does the inhibition read?
Its inhibition is 22% (inactive).

With CC(C)NC(=O)N(C)C[C@H]1OCCCC[C@@H](C)Oc2ccc(NC(=O)Nc3cccc4ccccc34)cc2C(=O)N([C@H](C)CO)C[C@@H]1C as the compound, how does the inhibition read?
The inhibition was 33.3% (inactive).

Which inhibition does the source give for COc1ccc(C#Cc2ccc3c(c2)O[C@@H](CN(C)C(=O)Nc2cccc(OC)c2)[C@H](C)CN([C@H](C)CO)S3(=O)=O)cc1 here?
The inhibition was 73.3% (inactive).

With CCCC#Cc1ccc([C@H]2[C@H](CO)N3CCCCN(S(=O)(=O)CC)C[C@@H]23)cc1 as the compound, how does the inhibition read?
The inhibition was 47.8% (inactive).

Which inhibition does the source give for C[C@@H]1CCCCO[C@H](CN(C)S(=O)(=O)c2ccc(Cl)cc2)[C@H](C)CN([C@@H](C)CO)C(=O)c2cc(NS(=O)(=O)c3cccs3)ccc2O1 here?
The inhibition was 110% (active).

With CCC(=O)N(C)C[C@H]1[C@H](c2ccc(-c3ccccc3F)cc2)[C@@H](CO)N1C(C)=O as the compound, how does the inhibition read?
Its inhibition is 8.38% (inactive).

Which inhibition does the source give for N#C[C@@H]1[C@@H](c2ccccc2)[C@@H](CO)N1C(=O)Cc1ccccc1 here?
Its inhibition is 105% (active).

Which inhibition does the source give for CC(C)NC(=O)N(C)C[C@@H]1OCCCC[C@@H](C)Oc2ccc(NC(=O)c3ccccc3)cc2C(=O)N([C@@H](C)CO)C[C@H]1C here?
The inhibition was 30.5% (inactive).

With C[C@@H]1CN([C@@H](C)CO)C(=O)c2cccc(NC(=O)Nc3cccc4ccccc34)c2O[C@H]1CN(C)S(=O)(=O)c1ccccc1 as the compound, how does the inhibition read?
Its inhibition is 41.2% (inactive).

For C[C@@H]1CCCCO[C@@H](CN(C)Cc2ccc(C(=O)O)cc2)[C@H](C)CN([C@@H](C)CO)C(=O)c2cc(NC(=O)C3CCCCC3)ccc2O1, which inhibition is on record?
The inhibition was -8.6% (inactive).

Which inhibition does the source give for C[C@H](CO)N1C[C@H](C)[C@@H](CN(C)S(=O)(=O)c2ccccc2)Oc2ncc(-c3ccncc3)cc2C1=O here?
The inhibition was 2.86% (inactive).

For CCNC(=O)Nc1ccc2c(c1)C(=O)N(C)[C@@H]1CC[C@@H](CC(=O)NC3CCCCC3)O[C@H]1CO2, which inhibition is on record?
Its inhibition is 12.5% (inactive).

For CC(=O)N1[C@@H](CO)[C@H](c2ccccc2)[C@@H]1CN(C(=O)c1ccccc1)C(C)C, which inhibition is on record?
Its inhibition is 26.7% (inactive).

With C[C@@H]1CCCCO[C@H](CN(C)C(=O)c2ccccc2)[C@H](C)CN([C@H](C)CO)C(=O)c2cc(N(C)C)ccc2O1 as the compound, how does the inhibition read?
The inhibition was 91.3% (inactive).

For CN1[C@@H]2c3ccc(C4=CCCCC4)c(=O)n3C[C@H]1[C@H](CO)[C@H]2C(=O)NCc1ccc(F)cc1, which inhibition is on record?
Its inhibition is 66.5% (inactive).

For CCN(C[C@H]1[C@H](c2ccccc2)[C@H](CO)N1C(=O)C1CC1)C(=O)NC1CCCC1, which inhibition is on record?
Its inhibition is 96.5% (active).

For C[C@@H]1CN([C@@H](C)CO)C(=O)c2cc(NC(=O)Nc3cccc4ccccc34)ccc2O[C@H]1CN(C)Cc1ccc(Cl)c(Cl)c1, which inhibition is on record?
Its inhibition is 97.7% (active).

With CNC(=O)C[C@H]1CC[C@@H]2[C@H](COc3ccc(NC(=O)Nc4cccc(F)c4)cc3C(=O)N2C)O1 as the compound, how does the inhibition read?
The inhibition was 14.8% (inactive).

For CCNC[C@@H]1[C@@H](c2ccccc2)[C@@H](CO)N1C(=O)Cc1ccccn1, which inhibition is on record?
The inhibition was 31.9% (inactive).

For CC(C)C#Cc1ccc([C@H]2[C@@H](CO)N3CCCCN(C(=O)Nc4ccccc4)C[C@H]23)cc1, which inhibition is on record?
Its inhibition is 49.6% (inactive).

For CC(=O)Nc1ccc2c(c1)C(=O)N(C)[C@@H]1CC[C@@H](CC(=O)NCC3CCCCC3)O[C@@H]1CO2, which inhibition is on record?
Its inhibition is 8.56% (inactive).

Which inhibition does the source give for CCNC(=O)Nc1ccc2c(c1)C(=O)N(C)[C@H]1CC[C@H](CC(=O)NCC3CCCCC3)O[C@@H]1CO2 here?
Its inhibition is 25.8% (inactive).

Which inhibition does the source give for O=C([C@H]1N[C@H]2c3ccc(-c4ccccc4)c(=O)n3C[C@H]2[C@@H]1CO)N1CCOCC1 here?
The inhibition was -8.75% (inactive).

With COCC(=O)Nc1ccc2c(c1)C(=O)N(C)[C@@H]1CC[C@H](CC(=O)NCC3CCCCC3)O[C@H]1CO2 as the compound, how does the inhibition read?
The inhibition was -49.4% (inactive).
